Hit rate of the full screen: of about 310,000 compounds, about 14,000 (4.5%) showed an effect of 50% or more. The effect is printed as a negative number. Many of the other results were omitted from the sample, so strong results are more common in it than they were.
These molecules were tested against human ether-à-go-go-related gene (hERG) potassium channel (human, UniProt Q12809) (assay: primary screen, population patch clamp on CHO cells stably expressing hERG; higher = less effect of the substance).
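Also: peak tail current of the secondary pulse compared with the same well before compound.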

Chain of human ether-à-go-go-related gene (hERG) potassium channel (Q12809 whole entry, looked up): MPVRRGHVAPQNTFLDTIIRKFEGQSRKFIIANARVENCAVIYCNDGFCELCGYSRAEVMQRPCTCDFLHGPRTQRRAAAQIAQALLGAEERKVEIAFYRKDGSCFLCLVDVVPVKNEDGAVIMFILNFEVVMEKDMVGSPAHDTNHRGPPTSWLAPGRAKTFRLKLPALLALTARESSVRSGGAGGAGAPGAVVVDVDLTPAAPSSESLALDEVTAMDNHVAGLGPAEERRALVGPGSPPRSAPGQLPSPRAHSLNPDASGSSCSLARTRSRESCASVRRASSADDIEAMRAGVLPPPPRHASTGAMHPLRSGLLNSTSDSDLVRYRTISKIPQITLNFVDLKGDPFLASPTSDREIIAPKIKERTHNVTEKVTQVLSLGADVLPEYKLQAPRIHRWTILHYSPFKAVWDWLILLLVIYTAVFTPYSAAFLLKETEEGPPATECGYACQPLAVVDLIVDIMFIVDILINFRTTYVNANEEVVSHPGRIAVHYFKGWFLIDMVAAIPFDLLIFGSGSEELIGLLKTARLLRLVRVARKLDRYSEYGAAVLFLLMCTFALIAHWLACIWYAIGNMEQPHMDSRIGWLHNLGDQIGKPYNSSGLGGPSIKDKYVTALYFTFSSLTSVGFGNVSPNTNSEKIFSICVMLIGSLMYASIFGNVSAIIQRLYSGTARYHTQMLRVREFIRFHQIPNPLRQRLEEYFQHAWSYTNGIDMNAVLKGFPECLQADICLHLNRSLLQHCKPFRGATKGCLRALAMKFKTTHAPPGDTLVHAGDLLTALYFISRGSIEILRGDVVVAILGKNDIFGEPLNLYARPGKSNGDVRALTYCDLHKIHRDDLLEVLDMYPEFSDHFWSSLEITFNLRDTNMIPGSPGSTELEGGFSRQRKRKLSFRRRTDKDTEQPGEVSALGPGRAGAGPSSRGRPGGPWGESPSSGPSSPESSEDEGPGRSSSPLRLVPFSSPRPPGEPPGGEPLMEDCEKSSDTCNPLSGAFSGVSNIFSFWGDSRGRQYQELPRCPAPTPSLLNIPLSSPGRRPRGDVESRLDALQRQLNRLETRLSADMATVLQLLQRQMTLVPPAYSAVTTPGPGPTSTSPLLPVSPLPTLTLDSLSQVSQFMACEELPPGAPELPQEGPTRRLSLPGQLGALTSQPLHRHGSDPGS

Row | Compound | hERG current change (%, negative = inhibition) at 10uM [%]
1 | Cc1cc(C(=O)N2CCCC(N3CCN(c4ccccc4C)CC3)C2)nc(C)n1 (stereo not shown) | 4.27
2 | CC(NC(=O)c1ccccc1)c1nc2ccccc2n1Cc1ccccc1F (stereo not shown) | 0.996
3 | COCCCN=Cc1c(C)[nH]n(-c2ccc(Br)cc2Br)c1=O | 20.4
4 | CSc1nnc2c3ccccc3n(Cc3ccccc3)c2n1 | 25.8
5 | O=C(NCCO)c1nc(NCCO)c2ccccc2n1 | 10.3
6 | O=C(Nc1cccc(S(=O)(=O)N2CCOCC2)c1)c1ccc(N2CCCC2=O)cc1 | 8.25
7 | CC(C)C(=O)NNC(=O)c1csc(CS(=O)(=O)c2ccc(Cl)cc2)n1 | -1.62
8 | CCn1c(N2CCN(C(=O)/C=C/c3ccccc3)CC2)nc2ccccc21 | -80.8
9 | CCCCN(C(=O)c1ccc2c(c1)OCO2)c1c(N)n(CC(C)C)c(=O)[nH]c1=O | -6.58
10 | CCOC(=O)c1ccc(NC(=O)N(CC)CC)cc1 | 4.46
11 | Nc1ccc2nc(-c3ccccc3)sc2c1 | 23.4
12 | CCCC(=O)Nc1ccc2c(c1)nc(CN1CCCC1)n2C | 11.7
13 | CCOc1ccc(S(=O)(=O)N2CCCCCC2)cc1 | -8.37
14 | N#CCSc1nnc(COc2ccccc2)n1-c1ccccc1 | -10.7
15 | COC(=O)CNC(=O)CNC(=O)Nc1ccccc1Cl | 9.2
16 | C=CCn1c(SCC(=O)N2CCOCC2)nc2ccccc2c1=O | -28.4
17 | CCOC(=O)N1CCN(c2c(-c3ccc(C)cc3)c(=O)c2=O)CC1 | -29.7
18 | Cc1ccc(N(C(=O)c2csnn2)C(C(=O)NC2CCCCC2)c2ccncc2)cc1 (stereo not shown) | -1.71
19 | Cc1ccccc1NC(=S)NC(C)C(c1cccs1)N1CCOCC1 (stereo not shown) | 2.05
20 | S=C(NC1CCCC1)N1CCN(c2ncccn2)CC1 | -19.3
21 | C=CCNc1ncnc2c1[nH]c1ccc(Cl)cc12 | -7.82
22 | COc1ccc(-c2nc3ccccc3c(=O)n2CCOc2ccccc2C)cc1 | 21
23 | CC(C)C(c1nnnn1Cc1ccccc1)N1CCN(Cc2ccco2)CC1.Cl (stereo not shown) | -32.1

Row | Compound | hERG current change (%, negative = inhibition) at 10uM [%]
24 | COc1cc(CNc2ccc(N3CCOCC3)cc2)cc(Br)c1OC | -23.4
25 | CCCNC(=O)c1cccc(NC(=O)C(C)C)c1 | -25.4
26 | Cc1ccccc1C(=O)Nc1cccc(NC(=O)c2cccnc2)c1 | -9.39
27 | COc1ccccc1N1CCN(C(=O)c2cc(-c3ccccc3)on2)CC1 | 8.22
28 | CC1CC(OC(=O)c2ccccc2)CC(C)N1C.Cl (stereo not shown) | -5.09
29 | Cc1ccc(S(=O)(=O)Nc2cccc(C(=O)NCCN3CCOCC3)c2)cc1F | -1.9
30 | Cc1ccc2c(CN3CCC(C)CC3)cc(=O)oc2c1 | -50
31 | c1ccc(COc2ccc(-c3csnn3)cc2)cc1 | -3.17
32 | CCCCn1c(=N)n(CC(O)COc2ccccc2)c2ccccc21 (stereo not shown) | -73.1
33 | O=C(c1cccs1)N(Cc1cccc(Cl)c1)C1CCS(=O)(=O)C1 (stereo not shown) | -52
34 | O=C(COc1ccc2ccccc2c1)N1CCN(Cc2ccncc2)CC1.O=C(O)C(=O)O | -33.9
35 | COC(=O)C1=CN(c2cc(C)cc(C)c2)C=C(C(=O)OC)C1c1ccc(OC)c(O)c1 | 10.9
36 | O=C(Nc1c[nH]c(=O)[nH]c1=O)c1ccc([N+](=O)[O-])cc1 | 10
37 | CN(C)CCN(Cc1ccc(Cl)cc1)c1ccccn1.Cl | -74.4
38 | Cc1cnccc1CN(C)C(=O)CC1C(=O)NCCN1CC1CCCCC1 (stereo not shown) | -4.59
39 | CCOc1ccc(NC(=O)NCCN2CCN(c3ccccc3F)CC2)cc1 | -62.3
40 | CCC(=O)c1ccc(OCC(O)CN2CCN(c3ccccn3)CC2)cc1 (stereo not shown) | -34
41 | COc1ccc(/C=C/C2=CCN(Cc3ccc(OC)cc3)CC2)cc1.Cl | -72.3
42 | CC(=O)Oc1ccc2oc(=O)c3c(c2c1)CCCN3C(=O)CN1CCOCC1 | 1.97
43 | Cn1c(CN2CCCC(C(=O)c3ccc4c(c3)OCO4)C2)nc2ccccc21 (stereo not shown) | -70.5
44 | Cc1ccc(CNC(=O)c2ccc(C#CC(C)(C)O)s2)cc1 | -3.51
45 | OC(CSc1c(Cl)cccc1Cl)CN1CCN(c2ccc(F)cc2)CC1 (stereo not shown) | -40.3
46 | Cc1c(N/C=C/C(=O)C(F)(F)F)c(=O)n(-c2ccccc2)n1C | 20.2

Row | Compound | hERG current change (%, negative = inhibition) at 10uM [%]
47 | O=C(NCCS(=O)(=O)N1CCN(c2ccccc2F)CC1)c1cc(=O)c2ccccc2o1 | 15
48 | O=C(NCc1cccs1)c1cc(-c2cccc(Cl)c2)on1 | -16.1
49 | O=C(Nc1ccccc1C(F)(F)F)c1cc(S(=O)(=O)N2CCC3(CC2)OCCO3)ccc1F | -17.1
50 | Cc1cc(O)cc2c1C(c1ccc(F)cc1)CC1(CC(C)(C)NC(=S)N1)O2 (stereo not shown) | 14.2
51 | CN1CCN(c2ccc(S(=O)(=O)N3CCCCC3)cc2NC(=O)c2ccc(F)cc2F)CC1 | -68.4
52 | O=C(c1cc([N+](=O)[O-])ccc1N1CCCC1)N1CCCC1 | -0.904
53 | CCC(=O)OC1(C)C(=O)C=C2C=C(CCCCNC(=O)OC(C)(C)C)OC=C2C1=O (stereo not shown) | 6.58
54 | CCOC(=O)N1CCC(=NNc2ccc(S(=O)(=O)N3CCOCC3)cc2[N+](=O)[O-])CC1 | -61.3
55 | CCN(CC)CCNC(=O)COc1ccc(OC)cc1.Cl | -9.07
56 | CCCCNc1nc(-c2ccccc2)nc(-n2ccnc2)n1 | 12.2
57 | Cc1ccc(C)c2[nH]c(=O)c(CN(Cc3ccco3)C(=O)Nc3ccccc3)cc12 | 1.89
58 | CC(=O)N1N=C(c2cccnc2)OC1c1ccc(C(C)C)cc1 (stereo not shown) | -30.1
59 | COc1ccc(C(CNC(=O)COc2ccc([N+](=O)[O-])cc2)N2CCCCC2)cc1 (stereo not shown) | -69.9
60 | CCOC(=O)c1c(-n2c(C)cc(C=C3C(=O)NC(=S)NC3=O)c2C)sc2c1CCCC2 | -5.55
61 | CC(=O)Nc1cc(C(=O)N2CCCC2)ccc1Sc1ccc(C)cc1 | -30.5
62 | O=C(C1CCN(c2nnc(-n3cccc3)s2)CC1)N1CCc2ccccc2C1 | -60.3
63 | O=C(Oc1ccc2c3c(c(=O)oc2c1)CCC3)c1ccco1 | -1.09
64 | Cc1ccc(C(=O)N[C@H](C(=O)Nc2sccc2C(N)=O)C(C)C)cc1 | 5.47
65 | Cc1ccc(C(C)C)c(OCC(=O)Nc2ccc3c(c2)nc(CN2CCCC2)n3C)c1 | -76.2
66 | O=C(c1cccc(COc2cccc3ccccc23)c1)N1CCCC1 | -4.59
67 | O=C(C1=C[C@H](c2csc3ccccc23)C[C@H](OCc2ccc(CO)cc2)O1)N1CCOCC1 | -59.2
68 | Cc1nnc2n1N=C(c1ccc(F)cc1F)CS2 | -3.32
69 | Cc1ccc(-n2cnc3scc(-c4cccs4)c3c2=O)cc1 | 3.67

Row | Compound | hERG current change (%, negative = inhibition) at 10uM [%]
70 | CCOc1ccc(CCNC(=O)CSCc2ccc(C)cc2)cc1OCC | -2.33
71 | c1coc(CNc2c3c(nc4ncnn24)CCC3)c1 | -29.6
72 | CCN1CCN(c2ncnc3scc(-c4ccc(OC)cc4)c23)CC1 | -54.6
73 | Cc1ccc(C)c(OCc2cc(C(=O)N3CCN(c4ccccc4)CC3)no2)c1 | -31.4
74 | Cc1cc2c(ncn2C(C)C)c(N)c1C | -9.87
75 | CC(C)Oc1ccccc1/C=N/NC(=O)C1CC1 | 7.57
76 | COCCN1CCN(Cc2nc(Cc3ccc(OC)c(OC)c3)no2)CC1 | 3.84
77 | CC(=O)c1c2c3c(cccc3n(C)c1=O)C(=O)c1ccccc1-2 | -1.1
78 | Oc1ccc(Br)cc1CNc1cnc2ccccc2c1 | 16.4
79 | Cc1ccc(-c2nnc(Cc3ccc([N+](=O)[O-])cc3)o2)cc1 | -64.9
80 | Cc1cc(C)nc(OC(C(=O)O)C(OCc2ccccc2)(c2ccccc2)c2ccccc2)n1 (stereo not shown) | 21.7
81 | Cc1nc(-c2ccc(C(=O)Nc3cccc(Br)c3)cc2)cs1 | 7.02
82 | COc1ccc(CN2CCCC(C(=O)c3ccc4c(c3)OCO4)C2)c(F)c1 (stereo not shown) | -64.2
83 | COCCn1c(SCC(=O)Nc2cc(OC)ccc2OC)nc2c(c1=O)SC(C)C2 (stereo not shown) | -18.5
84 | CNC(=O)Nc1ccc(Cl)cc1 | 7.56
85 | CCC(C)(C)NC(=O)C(c1ccc(OC)cc1)N(C(=O)CCC(=O)Nc1cc(C)on1)c1ccc(OC)cc1OC (stereo not shown) | -7.89
86 | O=C(Cc1cccs1)Nc1cccc(C(=O)Nc2ccco2)c1 | -37.9
87 | CC(=O)Nc1ccc(NC(=O)COC(=O)c2ccccc2SCC(=O)N2CCCC2)cc1 | 5.48
88 | CC(O)CNc1nc2c(c(=O)n(Cc3ccc(Cl)c(Cl)c3)c(=O)n2C)n1C (stereo not shown) | -17.3
89 | CCOC(=O)c1cc2c(=O)n3ccccc3nc2n(Cc2ccco2)c1=NC(=O)c1cccc(OC)c1 | -43.8
90 | O=C(CNc1cccc(S(=O)(=O)N2CCOCC2)c1)Nc1cccc(Br)c1 | -21.6
91 | CC1CCN(S(=O)(=O)c2ccc3ncn(CC(=O)N(C)Cc4ccccc4)c(=O)c3c2)CC1 | -61.7
